From PubChem BioAssay (EPA / NIEHS) come the findings set out here.

Read-out in experiment [1]: Interleukin-6 (IL6), IL6 (gene 3569)
As to the kind of experiment: BSK_CASM3C_IL6: BioMAP Diversity Plus: CASM3C Assay for Interleukin-6 (IL6) Biomarker Activity for (AID 2283040). To be noted: primary human coronary artery smooth muscle cells; actives raise or lower the signal.

Read-out in experiment [2]: Tissue plasminogen activator (tPA), PLAT (gene 5327)
As to the kind of experiment: BSK_BE3C_tPA: BioMAP Diversity Plus: BE3C Assay for Tissue plasminogen activator (tPA) Biomarker Activity (AID 2283041).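 Note: tPA level quantified by ELISA one day after compound addition.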 The settings on record: primary human bronchial epithelial cells; actives raise or lower the signal. In short, it runs like this:
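Primary human bronchial epithelial cells in the BE3C system, exposed to compound for 24 h. tPA was quantified by ELISA; DMSO served as baseline, with gain or loss of signal fitted. Cytotoxicity checked in parallel cultures by SRB total-protein staining.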

Read-out in experiment [3]: Interleukin-8 (IL8), CXCL8 (gene 3576)
As to the kind of experiment: BSK_CASM3C_IL8: BioMAP Diversity Plus: CASM3C Assay for Interleukin-8 (IL8) Biomarker Activity (AID 2283042).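 Note: IL-8 protein level quantified by ELISA.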 To be noted: primary human coronary artery smooth muscle cells; actives raise or lower the signal.

Read-out in experiment [4]: Human Leukocyte Antigen - DR isotype (HLADR), HLA-DRA (gene 3122)
As to the kind of experiment: BSK_CASM3C_HLADR: BioMAP Diversity Plus: CASM3C Assay for Human Leukocyte Antigen - DR isotype (HLADR) Biomarker Activity (AID 2283043).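 Note: cell-surface HLA-DR protein level quantified by ELISA.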 To be noted: primary human coronary artery smooth muscle cells; actives raise or lower the signal.

Read-out in experiment [5]: Macrophage colony-stimulating factor (MCSF), CSF1 (gene 1435)
As to the kind of experiment: BSK_CASM3C_MCSF: BioMAP Diversity Plus: CASM3C Assay for Macrophage colony-stimulating factor (MCSF) Biomarker Activity (AID 2283044).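 Note: M-CSF protein amount quantified by ELISA after 24 h exposure.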 To be noted: primary human coronary artery smooth muscle cells; actives raise or lower the signal.

Read-out in experiment [6]: Low-density lipoprotein receptor (LDLR), LDLR (gene 3949)
Briefly: BSK_CASM3C_LDLR: BioMAP Diversity Plus: CASM3C Assay for Low-density lipoprotein receptor (LDLR) Biomarker Activity (AID 2283045).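 Note: LDLR protein level on the cell surface quantified by ELISA.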 To be noted: primary human coronary artery smooth muscle cells; actives raise or lower the signal.

Read-out in experiment [7]: Monocyte Chemoattractant Protein-1 (MCP1), CCL2 (gene 6347)
Briefly: BSK_CASM3C_MCP1: BioMAP Diversity Plus: CASM3C Assay for Monocyte Chemoattractant Protein-1 (MCP1) Biomarker Activity (AID 2283046).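 Note: MCP-1 level quantified by ELISA 24 h after dosing.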 To be noted: primary human coronary artery smooth muscle cells; actives raise or lower the signal.

A short description of experiment [8]: BSK_CASM3C_Proliferation: Cell Proliferation Assessment in the BioMAP Diversity Plus: CASM3C Assay (AID 2283047).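 Note: sulforhodamine B total protein stain as relative cell number at 560 nm; sub-confluent cells exposed 48 h before staining; fitted both ways against DMSO so gain or loss of cell number.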 The settings on record: primary human coronary artery smooth muscle cells.
Read-out in experiment [9]: Monokine induced gamma interferon (MIG), CXCL9 (gene 4283)
As to the kind of experiment: BSK_CASM3C_MIG: BioMAP Diversity Plus: CASM3C Assay for Monokine induced gamma interferon (MIG) Biomarker Activity (AID 2283048).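 Note: MIG protein level measured by ELISA.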 To be noted: primary human coronary artery smooth muscle cells; actives raise or lower the signal.

Read-out in experiment [10]: serum amyloid A (SAA), SAA1 (gene 6288)
As to the kind of experiment: BSK_CASM3C_SAA: BioMAP Diversity Plus: CASM3C Assay for serum amyloid A (SAA) Biomarker Activity (AID 2283049).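 Note: SAA protein level quantified by ELISA.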 To be noted: primary human coronary artery smooth muscle cells; actives raise or lower the signal.

The nature of experiment [11]: BSK_CASM3C_SRB: Viability Assessment in the BioMAP Diversity Plus: CASM3C Assay (AID 2283050). To be noted: primary human coronary artery smooth muscle cells.
Read-out in experiment [12]: Thrombomodulin, THBD (gene 7056)
Briefly: BSK_CASM3C_Thrombomodulin: BioMAP Diversity Plus: CASM3C Assay for Thrombomodulin Biomarker Activity (AID 2283051).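 Note: thrombomodulin protein level measured by ELISA 24 h after dosing.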 The settings on record: primary human coronary artery smooth muscle cells; actives raise or lower the signal.

Read-out in experiment [13]: Tissue Factor, F3 (gene 2152)
As to the kind of experiment: BSK_CASM3C_TissueFactor: BioMAP Diversity Plus: CASM3C Assay for Tissue Factor Biomarker Activity (AID 2283052).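 Note: cell surface tissue factor protein level read by ELISA.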 To be noted: primary human coronary artery smooth muscle cells; actives raise or lower the signal.

Read-out in experiment [14]: Interferon-gamma inducible Protein 10 (IP10), CXCL10 (gene 3627)
As to the kind of experiment: BSK_hDFCGF_IP10: BioMAP Diversity Plus: hDFCGF Assay for Interferon-gamma inducible Protein 10 (IP10) Biomarker Activity (AID 2283053). To be noted: primary human foreskin fibroblasts; actives raise or lower the signal. In short, it runs like this:
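Primary human foreskin fibroblasts exposed to chemicals for 24 h. IP-10 measured by ELISA; changes fitted bidirectionally against DMSO baseline.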

Read-out in experiment [15]: Urokinase-type plasminogen activator receptor (uPAR), PLAUR (gene 5329)
Briefly: BSK_CASM3C_uPAR: BioMAP Diversity Plus: CASM3C Assay for Urokinase-type plasminogen activator receptor (uPAR) Biomarker Activity (AID 2283054).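 Note: cell-surface uPAR protein level quantified by ELISA.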 The settings on record: primary human coronary artery smooth muscle cells; actives raise or lower the signal.

Read-out in experiment [16]: Vascular cell adhesion molecule 1 (VCAM1), VCAM1 (gene 7412)
Briefly: BSK_CASM3C_VCAM1: BioMAP Diversity Plus: CASM3C Assay for Vascular cell adhesion molecule 1 (VCAM1) Biomarker Activity (AID 2283055).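 Note: VCAM-1 protein level quantified by ELISA on the cells.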 To be noted: primary human coronary artery smooth muscle cells; actives raise or lower the signal.

Read-out in experiment [17]: Collagen III, COL3A1 (gene 1281)
Briefly: BSK_hDFCGF_CollagenIII: BioMAP Diversity Plus: hDFCGF Assay for Collagen III Biomarker Activity (AID 2283056). The settings on record: primary human foreskin fibroblasts; actives raise or lower the signal. In short, it runs like this: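 Human foreskin primary fibroblasts were exposed to test chemicals for 24 h, after which collagen III was quantified by ELISA. Activity was fitted bidirectionally against DMSO as negative control and baseline.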

Read-out in experiment [18]: Epidermal growth factor receptor (EGFR), EGFR (gene 1956)
As to the kind of experiment: BSK_hDFCGF_EGFR: BioMAP Diversity Plus: hDFCGF Assay for Epidermal growth factor receptor (EGFR) Biomarker Activity (AID 2283057). The settings on record: primary human foreskin fibroblasts; actives raise or lower the signal. In outline: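 Primary human foreskin fibroblasts (hDFCGF system), sampled 24 h after dosing; EGFR quantified by ELISA. Bidirectional fit relative to DMSO baseline; SRB total-protein staining in parallel cultures for cytotoxicity.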

Read-out in experiment [19]: Interleukin-8 (IL8), CXCL8 (gene 3576)
Briefly: BSK_hDFCGF_IL8: BioMAP Diversity Plus: hDFCGF Assay for Interleukin-8 (IL8) Biomarker Activity (AID 2283058). To be noted: primary human foreskin fibroblasts; actives raise or lower the signal. In outline: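 hDFCGF human dermal fibroblasts; 24 h chemical exposure; IL-8 by ELISA; bidirectional curve fit vs DMSO baseline; gain or loss of signal scored.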

Experiment [20] in a line: BSK_hDFCGF_Proliferation: Cell Proliferation Assessment in the BioMAP Diversity Plus: hDFCGF Assay (AID 2283059).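 Note: curves fitted for both rise and fall of signal versus DMSO baseline.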 The settings on record: primary human foreskin fibroblasts. In short, it runs like this: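 This proliferation readout used SRB total-protein staining of human foreskin fibroblasts […], normalized to DMSO with bidirectional curve fitting.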

Active and inactive are the calls of the source. Rule for the calls: active = hit-call score of the fitted dose curve at least 0.9, where 1 is the maximum; inactive = score below 0.9.

With `Cc1ccc(N=Nc2c(O)ccc3ccccc23)c(C)c1`, the result in [1], in [2], in [3], in [4], in [5] and in experiment [6] was inactive. The result in experiment [7], in experiment [8], in experiment [9], in experiment [10], in [11] and in experiment [13] was inactive. The result in experiment [15], in experiment [16], in experiment [18] and in [19] was inactive. In addition, the AC50 in experiment [12] is 8070 nM (active); in experiment [14] it was 10000 nM (active); in experiment [17] it was 6800 nM (active).

With `CC1=NN(c2ccccc2)C(=O)C1`, the outcome in experiment [1], in experiment [2], in [3], in [4], in experiment [5] and in experiment [6] was inactive. Moreover, the outcome in [7], in experiment [8], in [9], in experiment [10], in [11] and in experiment [13] was inactive. Further, the result in experiment [14], in experiment [15], in experiment [16], in experiment [17], in experiment [18] and in experiment [19] was inactive. Moreover, the AC50 in [12] is 9620 nM (active).

As for `CN(C)c1ccc(C(=C2C=CC(=[N+](C)C)C=C2)c2ccccc2)cc1`, the AC50 in experiment [1] was 103 nM (active); in experiment [3] it was 1980 nM (active); in experiment [4], 39.2 nM (active); in experiment [5], 825 nM (active); in [6] it was 32.3 nM (active); in [7], 61.5 nM (active). Besides, the AC50 was 553 nM (active) in experiment [8]; 1170 nM (active) in [9]; 16.8 nM (active) in experiment [10]; 296 nM (active) in experiment [11]; 758 nM (active) in [12]; 19.5 nM (active) in experiment [13]. Besides, the AC50 in [14] was 13.8 nM (active); in experiment [15] it was 46.1 nM (active); in [16], 554 nM (active); in experiment [17] it was 1230 nM (active); in [19] it was 2670 nM (active); in experiment [20], 17.3 nM (active). For the same molecule, the outcome in experiment [2] and in experiment [18] was inactive.

`CC(=O)Nc1ccc(O)cc1`: the outcome in [1], in experiment [2], in experiment [3], in experiment [4], in experiment [5] and in experiment [6] was inactive. Further, the outcome in [7], in experiment [8], in [9], in [10], in experiment [11] and in experiment [12] was inactive. In addition, the outcome in experiment [13], in [14], in experiment [15], in experiment [16], in experiment [17] and in experiment [18] was inactive. Further, the result in experiment [19] and in experiment [20] was inactive.

For `O=C(CCCN1CCC(O)(c2ccc(Cl)cc2)CC1)c1ccc(F)cc1`, the outcome in experiment [1], in experiment [2], in experiment [3], in experiment [4], in [5] and in experiment [7] was inactive. Also, the result in experiment [9], in experiment [10], in experiment [11], in experiment [12], in [13] and in [14] was inactive. Moreover, the result in experiment [15], in [16], in experiment [17], in experiment [18] and in experiment [19] was inactive. Besides, the AC50 in experiment [6] is 9200 nM (active); in experiment [8], 20000 nM (active).

As to `N=C(N)c1ccc(OCCCCCOc2ccc(C(=N)N)cc2)cc1`, the AC50 is 20700 nM (active) in experiment [1]; 24100 nM (active) in experiment [3]; 17500 nM (active) in experiment [4]; 15000 nM (active) in experiment [5]; 12400 nM (active) in [8]; 17500 nM (active) in experiment [14]. The AC50 in experiment [18] is 29100 nM (active); in experiment [19], 20900 nM (active); in experiment [20], 12100 nM (active). Moreover, the result in experiment [2], in [6], in experiment [7], in experiment [9], in [10] and in experiment [11] was inactive. Also, the outcome in experiment [12], in [13], in experiment [16] and in experiment [17] was inactive.

Broadly, the AC50 is the concentration at which the activity in the assay is half-maximal.
